The whole screen tested about 5,500 compounds, of which about 2,000 (36%) were called active. About 18% were inconclusive and are not listed. Cut-off read from the data, not from the text of the source: active = normalized growth mostly below about 0.91 (no sharp cut-off); inconclusive = no clear call, values can overlap the other calls; inactive = mostly above about 0.92. Some of the results follow.
Assay: chemical genetic growth profiling, strain panel (AID 1159580);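 note: tested at 20 µM; growth read once vehicle control cultures reached saturation at 30 °C; 1 = growth at the plate median or of vehicle wells; lower values mean less growth of the strain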
Details: growth OD
[1] = S. cerevisiae deletion strains, locus YAR019C, strain CDC15, hits give low values
[2] = S. cerevisiae deletion strains, locus YBL105C, strain PKC1, hits give low values
[3] = S. cerevisiae deletion strains, locus YBR135W, strain CKS1, hits give low values
[4] = S. cerevisiae deletion strains, locus YBR136W, strain MEC1, hits give low values
[5] = S. cerevisiae deletion strains, locus YBR160W, strain CDC28, hits give low values
[6] = S. cerevisiae deletion strains, locus YDL017W, strain CDC7, hits give low values
[7] = S. cerevisiae deletion strains, locus YDL028C, strain MPS1, hits give low values
[8] = S. cerevisiae deletion strains, locus YDL101C, strain DUN1, hits give low values
[9] = S. cerevisiae deletion strains, locus YDL108W, strain KIN28, hits give low values
[10] = S. cerevisiae deletion strains, locus YDL132W, strain cdc53, hits give low values
[11] = S. cerevisiae deletion strains, locus YDL214C, strain PRR2, hits give low values
[12] = S. cerevisiae deletion strains, locus YDR052C, strain DBF4, hits give low values
[13] = S. cerevisiae deletion strains, locus YDR054C, strain cdc34, hits give low values
[14] = S. cerevisiae deletion strains, locus YDR226W, strain ADK1, hits give low values
[15] = S. cerevisiae deletion strains, locus YDR477W, strain SNF1, hits give low values
[16] = S. cerevisiae deletion strains, locus YER123W, strain YCK3, hits give low values
[17] = S. cerevisiae deletion strains, locus YER133W, strain GLC7, hits give low values
[18] = S. cerevisiae deletion strains, locus YFL009W, strain cdc4, hits give low values
[19] = S. cerevisiae deletion strains, locus YFL029C, strain CAK1, hits give low values
[20] = S. cerevisiae deletion strains, locus YFR003C, strain YPI1, hits give low values
[21] = S. cerevisiae deletion strains, locus YFR019W, strain FAB1, hits give low values
[22] = S. cerevisiae deletion strains, locus YFR028C, strain CDC14, hits give low values
[23] = S. cerevisiae deletion strains, locus YGR040W, strain KSS1, hits give low values
[24] = S. cerevisiae deletion strains, locus YGR052W, strain FMP48, hits give low values
[25] = S. cerevisiae deletion strains, locus YGR092W, strain DBF2, hits give low values
[26] = S. cerevisiae deletion strains, locus YHR030C, strain SLT2, hits give low values
[27] = S. cerevisiae deletion strains, locus YHR079C, strain IRE1, hits give low values
[28] = S. cerevisiae deletion strains, locus YHR082C, strain KSP1, hits give low values
[29] = S. cerevisiae deletion strains, locus YHR205W, strain SCH9, hits give low values
[30] = S. cerevisiae deletion strains, locus YIL147C, strain SLN1, hits give low values
[31] = S. cerevisiae deletion strains, locus YJL095W, strain BCK1, hits give low values
[32] = S. cerevisiae deletion strains, locus YJL128C, strain PBS2, hits give low values
[33] = S. cerevisiae deletion strains, locus YJL157C, strain FAR1, hits give low values
[34] = S. cerevisiae deletion strains, locus YJR016C, strain ILV3, hits give low values
[35] = S. cerevisiae deletion strains, locus YJR066W, strain TOR1 (second series), hits give low values
[36] = S. cerevisiae deletion strains, locus YJR066W, strain TOR1, hits give low values
[37] = S. cerevisiae deletion strains, locus YKL048C, strain ELM1, hits give low values
[38] = S. cerevisiae deletion strains, locus YKL067W, strain YNK1, hits give low values
[39] = S. cerevisiae deletion strains, locus YKL101W, strain HSL1, hits give low values
[40] = S. cerevisiae deletion strains, locus YKL193C, strain SDS22, hits give low values
[41] = S. cerevisiae deletion strains, locus YKL203C, strain TOR2, hits give low values
[42] = S. cerevisiae deletion strains, locus YLR113W, strain HOG1, hits give low values
[43] = S. cerevisiae deletion strains, locus YLR133W, strain CKI1, hits give low values
[44] = S. cerevisiae deletion strains, locus YLR403W, strain SFP1, hits give low values
[45] = S. cerevisiae deletion strains, locus YML070W, strain DAK1, hits give low values
[46] = S. cerevisiae deletion strains, locus YMR001C, strain CDC5, hits give low values
[47] = S. cerevisiae deletion strains, locus YMR205C, strain PFK2 (second series), hits give low values
[48] = S. cerevisiae deletion strains, locus YMR277W, strain FCP1, hits give low values
[49] = S. cerevisiae deletion strains, locus YNL006W, strain LST8, hits give low values
[50] = S. cerevisiae deletion strains, locus YNL020C, strain ARK1, hits give low values
[51] = S. cerevisiae deletion strains, locus YNL161W, strain CBK1, hits give low values
[52] = S. cerevisiae deletion strains, locus YNL183C, strain NPR1, hits give low values
[53] = S. cerevisiae deletion strains, locus YNL207W, strain RIO2, hits give low values
[54] = S. cerevisiae deletion strains, locus YNL222W, strain SSU72, hits give low values
[55] = S. cerevisiae deletion strains, locus YNL307C, strain MCK1 (second series), hits give low values
[56] = S. cerevisiae deletion strains, locus YOL078W, strain AVO1, hits give low values
[57] = S. cerevisiae deletion strains, locus YOL136C, strain PFK27, hits give low values
[58] = S. cerevisiae deletion strains, locus YOR061W, strain CKA2, hits give low values
[59] = S. cerevisiae deletion strains, locus YOR119C, strain RIO1, hits give low values
[60] = S. cerevisiae deletion strains, locus YOR231W, strain MKK1, hits give low values
[61] = S. cerevisiae deletion strains, locus YOR329C, strain SCD5, hits give low values
[62] = S. cerevisiae deletion strains, locus YPL031C, strain PHO85, hits give low values
[63] = S. cerevisiae deletion strains, locus YPL153C, strain RAD53, hits give low values
[64] = S. cerevisiae deletion strains, locus YPL204W, strain HRR25, hits give low values
[65] = S. cerevisiae deletion strains, locus YPL209C, strain IPL1, hits give low values
[66] = S. cerevisiae deletion strains, locus YPL256C, strain CLN2, hits give low values
[67] = S. cerevisiae deletion strains, locus YPR025C, strain CCL1, hits give low values
[68] = S. cerevisiae deletion strains, locus YPR106W, strain ISR1, hits give low values
[69] = S. cerevisiae deletion strains, locus YPR111W, strain DBF20, hits give low values
[70] = S. cerevisiae deletion strains, strain NNK1, hits give low values
[71] = S. cerevisiae deletion strains, strain TSCII, hits give low values
[72] = S. cerevisiae deletion strains, locus YAL013W, strain DEP1, hits give low values
[73] = S. cerevisiae deletion strains, locus YBR229C, strain ROT2, hits give low values
[74] = S. cerevisiae deletion strains, locus YCL061C, strain MRC1, hits give low values
[75] = S. cerevisiae deletion strains, locus YDR150W, strain NUM1, hits give low values
[76] = S. cerevisiae deletion strains, locus YEL061C, strain CIN8, hits give low values
[77] = S. cerevisiae deletion strains, locus YGR078C, strain PAC10, hits give low values
[78] = S. cerevisiae deletion strains, locus YHR087W, strain rtc3, hits give low values
[79] = S. cerevisiae deletion strains, locus YJR043C, strain POL32, hits give low values
[80] = S. cerevisiae deletion strains, locus YKL190W, strain CNB1, hits give low values
[81] = S. cerevisiae deletion strains, locus YLR039C, strain RIC1, hits give low values
[82] = S. cerevisiae deletion strains, locus YLR058C, strain SHM2 (second series), hits give low values
[83] = S. cerevisiae deletion strains, locus YLR085C, strain ARP6, hits give low values
[84] = S. cerevisiae deletion strains, locus YLR262C, strain YPT6, hits give low values
[85] = S. cerevisiae deletion strains, locus YML094W, strain GIM5, hits give low values
[86] = S. cerevisiae deletion strains, locus YMR219W, strain ESC1, hits give low values
[87] = S. cerevisiae deletion strains, locus YMR263W, strain SAP30, hits give low values
[88] = S. cerevisiae deletion strains, locus YNL128W, strain TEP1, hits give low values
[89] = S. cerevisiae deletion strains, locus YNL298W, strain CLA4 (second series), hits give low values
[90] = S. cerevisiae deletion strains, locus YNL322C, strain KRE1, hits give low values
[91] = S. cerevisiae deletion strains, locus YNR030W, strain Alg12, hits give low values
[92] = S. cerevisiae deletion strains, locus YPL055C, strain LGE1, hits give low values
[93] = S. cerevisiae deletion strains, locus YPL241C, strain CIN2, hits give low values
[94] = S. cerevisiae deletion strains, locus YPR135W, strain CTF4, hits give low values

Measured: normalized growth

O=S(=O)(NCc1cc(Cl)cc(Cl)c1)c1cc(C(F)(F)F)cc(C(F)(F)F)c1
active: [26] 0.621 | [42] 0.803
inactive: [1] 1 | [2] 0.994 | [3] 0.998 | [4] 0.998 | [5] 0.998 | [6] 0.998 | [7] 0.994 | [8] 0.994 | [9] 0.997 | [10] 0.987 | [11] 0.935 | [12] 0.996 | [13] 0.985 | [14] 0.992 | [15] 0.912 | [16] 0.907 | [17] 0.928 | [18] 0.992 | [19] 1 | [20] 0.996 | [21] 0.902 | [22] 0.997 | [23] 0.894 | [24] 0.878 | [25] 0.881 | [27] 0.835 | [28] 0.896 | [29] 0.908 | [30] 0.996 | [31] 0.875 | [32] 0.923 | [33] 0.926 | [34] 0.995 | [35] 0.947 | [36] 0.955 | [37] 0.954 | [38] 0.961 | [39] 0.907 | [40] 0.998 | [41] 0.982 | [43] 0.918 | [44] 0.939 | [45] 0.915 | [46] 0.996 | [47] 0.954 | [48] 0.996 | [49] 0.991 | [50] 0.899 | [51] 0.999 | [52] 1.01 | [53] 1 | [54] 0.996 | [55] 0.765 | [56] 0.997 | [57] 0.895 | [58] 0.935 | [59] 0.982 | [60] 0.933 | [61] 0.995 | [62] 0.897 | [63] 0.912 | [64] 0.888 | [65] 0.997 | [66] 0.87 | [67] 0.995 | [68] 0.997 | [69] 0.989 | [70] 0.988 | [71] 0.999

O=S(=O)(Nc1csc(C(F)(F)F)c1-c1ccccc1)c1cc(Br)c(Br)s1
active: [26] 0.305 | [42] 0.8 | [66] 0.712
inactive: [1] 0.957 | [2] 0.952 | [3] 0.96 | [4] 0.93 | [5] 0.961 | [6] 0.955 | [7] 0.935 | [8] 0.968 | [9] 0.939 | [10] 0.971 | [11] 0.927 | [12] 0.961 | [13] 0.96 | [14] 0.953 | [15] 0.91 | [16] 0.899 | [17] 0.959 | [18] 0.968 | [19] 0.949 | [20] 0.961 | [21] 0.852 | [22] 0.974 | [23] 0.912 | [24] 0.873 | [25] 0.804 | [27] 0.814 | [28] 0.654 | [29] 0.887 | [30] 0.951 | [31] 0.911 | [32] 0.956 | [33] 0.948 | [34] 0.962 | [35] 0.962 | [36] 0.861 | [37] 0.894 | [38] 0.943 | [39] 0.79 | [40] 0.964 | [41] 0.964 | [43] 0.871 | [44] 0.906 | [45] 0.897 | [46] 0.957 | [47] 0.907 | [48] 0.968 | [49] 0.973 | [50] 0.837 | [51] 0.957 | [52] 0.814 | [53] 0.959 | [54] 0.955 | [55] 0.81 | [56] 0.964 | [57] 0.878 | [58] 0.696 | [59] 0.948 | [60] 0.879 | [61] 0.954 | [62] 0.844 | [63] 0.88 | [64] 0.89 | [65] 0.96 | [67] 0.958 | [68] 0.961 | [69] 0.943 | [70] 0.966 | [71] 0.963

O=S(=O)(NCCc1ccncc1)c1cc(C(F)(F)F)cc(C(F)(F)F)c1
inactive: [72] 1 | [73] 0.988 | [74] 0.963 | [8] 0.966 | [75] 0.913 | [76] 1 | [77] 0.987 | [26] 1.01 | [78] 1.07 | S. cerevisiae deletion strains, locus YJL187C, strain SWE1, hits give low values 1.01 | [79] 0.964 | S. cerevisiae deletion strains, locus YJR075W, strain HOC1, hits give low values 1.02 | [80] 1.01 | [81] 0.976 | [82] 1 | [83] 1.05 | [84] 1.03 | [85] 1.02 | [86] 0.993 | [87] 1.01 | [88] 0.989 | S. cerevisiae deletion strains, locus YNL153C, strain GIM3, hits give low values 0.994 | [89] 0.986 | [90] 1 | [91] 1.03 | S. cerevisiae deletion strains, locus YOL006C, strain TOP1, hits give low values 0.976 | [92] 1.02 | [93] 0.98 | [94] 0.942 | S. cerevisiae strains, strain wild type, hits give low values 0.979

CCOC(=O)C(=CNNS(=O)(=O)c1cc(C(F)(F)F)cc(C(F)(F)F)c1)C(=O)OCC
inactive: [72] 1.01 | [73] 0.997 | [74] 0.979 | [8] 0.929 | S. cerevisiae deletion strains, locus YDL134C, strain PPH21, hits give low values 1 | [75] 1 | [76] 1.01 | [77] 0.967 | [26] 1 | [78] 0.96 | [79] 0.973 | [80] 0.992 | [81] 0.931 | [82] 0.954 | [83] 1.03 | [84] 0.968 | [85] 0.988 | [86] 0.989 | [87] 1.04 | [88] 0.945 | [89] 1 | [90] 0.993 | [91] 1 | [92] 1.03 | [93] 1.02 | [94] 0.964

Source: PubChem BioAssay AID1159580 (chemical genetic matrix, 2015)
